Source: the supplement of paper PMC9492666
Counter-ions that a name gives are not always drawn.

Columns and labels:
[1] = tested on: HCC1937; test: relative cell viability, compound + erastin, vs DMSO (fraction of DMSO control); higher = less growth inhibition; conditions: 72 h
[2] = tested on: MDA-MB-231; test: as above; conditions: 72 h
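Note: viability read by CCK-8 kit in 96-well plates, part of a combination screen pairing lipid-metabolism-targeting compounds with erastin.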

| Structure (SMILES) | relative cell viability [1] | relative cell viability [2] |
| --- | --- | --- |
| COc1ccc(CN2CCNCC2)c(OC)c1OC [Trimetazidine dihydrochloride] + CCOc1ccccc1-n1c(C(C)N2CCN(C(=O)COc3ccc(Cl)cc3)CC2)nc2ccccc2c1=O [erastin] | 0.786 | 0.55 |
| O=C(O)Cc1cccc(OCCCN(Cc2cccc(C(F)(F)F)c2Cl)CC(c2ccccc2)c2ccccc2)c1 + CCOc1ccccc1-n1c(C(C)N2CCN(C(=O)COc3ccc(Cl)cc3)CC2)nc2ccccc2c1=O [erastin] | 0.855 | 0.478 |
| CN1CCN(C(=O)C2C(C(=O)O)[C@H]3CC[C@@H]2O3)CC1 (some centres undefined) + CCOc1ccccc1-n1c(C(C)N2CCN(C(=O)COc3ccc(Cl)cc3)CC2)nc2ccccc2c1=O [erastin] | 0.278 | 0.394 |
| C[C@]12CC[C@@H](O)C[C@@H]1CC[C@@H]1[C@@H]2CC[C@]2(C)C(=O)CC[C@@H]12 [Androsterone] + CCOc1ccccc1-n1c(C(C)N2CCN(C(=O)COc3ccc(Cl)cc3)CC2)nc2ccccc2c1=O [erastin] | 0.763 | 0.564 |
| COc1ccc(/C=C/c2cc(O)cc(O[C@@H]3O[C@H](CO)[C@@H](O)[C@H](O)[C@H]3O)c2)cc1 [Deoxyrhapontin] + CCOc1ccccc1-n1c(C(C)N2CCN(C(=O)COc3ccc(Cl)cc3)CC2)nc2ccccc2c1=O [erastin] | 0.576 | 0.699 |
| O=C(O)CCCc1cc2cc(Cl)ccc2n1S(=O)(=O)c1ccc2ncsc2c1 [Lanifibranor] + CCOc1ccccc1-n1c(C(C)N2CCN(C(=O)COc3ccc(Cl)cc3)CC2)nc2ccccc2c1=O [erastin] | 0.672 | 0.886 |
| Nc1ccc(C(=O)O)c(O)c1 [Aminopar] + CCOc1ccccc1-n1c(C(C)N2CCN(C(=O)COc3ccc(Cl)cc3)CC2)nc2ccccc2c1=O [erastin] | 0.773 | 0.664 |
| Cc1cc(C)c(S(=O)(=O)N(CCc2cccc(Br)c2)Cc2ccc(-c3cccc(S(C)(=O)=O)c3)cc2)c(C)c1 + CCOc1ccccc1-n1c(C(C)N2CCN(C(=O)COc3ccc(Cl)cc3)CC2)nc2ccccc2c1=O [erastin] | 0.537 | 0.777 |
| COc1cc(N2CCN(C)CC2)ccc1Nc1ncc2c(n1)N(C)c1ccccc1C(=O)N2 + CCOc1ccccc1-n1c(C(C)N2CCN(C(=O)COc3ccc(Cl)cc3)CC2)nc2ccccc2c1=O [erastin] | 0.365 | 0.788 |
| CC(C)c1nc(N(C)S(C)(=O)=O)nc(-c2ccc(F)cc2)c1/C=C/[C@@H](O)C[C@@H](O)CC(=O)O [Rosuvastatin] + CCOc1ccccc1-n1c(C(C)N2CCN(C(=O)COc3ccc(Cl)cc3)CC2)nc2ccccc2c1=O [erastin] | 0.656 | 0.781 |
| COc1cc(N2CCN(C)CC2)ccc1Nc1ncc2c(n1)N(C1CCC1)C(=O)N(c1c(C)cccc1C)C2 + CCOc1ccccc1-n1c(C(C)N2CCN(C(=O)COc3ccc(Cl)cc3)CC2)nc2ccccc2c1=O [erastin] | 0.56 | 0.586 |
| Cc1nc(Nc2cnn(C3CCNCC3)c2)nc2c1N(C)C(=O)c1cc3ccccc3cc1N2C + CCOc1ccccc1-n1c(C(C)N2CCN(C(=O)COc3ccc(Cl)cc3)CC2)nc2ccccc2c1=O [erastin] | 0.215 | 0.421 |
| O=C(O)/C=C/c1ccc(O)c(O)c1 [Caffeic Acid] + CCOc1ccccc1-n1c(C(C)N2CCN(C(=O)COc3ccc(Cl)cc3)CC2)nc2ccccc2c1=O [erastin] | 0.777 | 0.979 |
| c1ccc([C@H]2CN3CCSC3=N2)cc1 [Levamisole hydrochloride] + CCOc1ccccc1-n1c(C(C)N2CCN(C(=O)COc3ccc(Cl)cc3)CC2)nc2ccccc2c1=O [erastin] | 0.768 | 0.779 |
| Cc1cc(SCc2sc(-c3ccc(C(F)(F)F)cc3)nc2C)ccc1OCC(=O)O + CCOc1ccccc1-n1c(C(C)N2CCN(C(=O)COc3ccc(Cl)cc3)CC2)nc2ccccc2c1=O [erastin] | 0.529 | 0.558 |
| O=C(ON1C(=O)CCC1=O)N1CCN(C(c2ccc(Cl)cc2)c2ccc(Cl)cc2)CC1 [Cravatt Reagent] + CCOc1ccccc1-n1c(C(C)N2CCN(C(=O)COc3ccc(Cl)cc3)CC2)nc2ccccc2c1=O [erastin] | 0.886 | 0.772 |
| CCCCC[C@H](O)CC(=O)CCc1ccc(O)c(OC)c1 [6-Gingerol] + CCOc1ccccc1-n1c(C(C)N2CCN(C(=O)COc3ccc(Cl)cc3)CC2)nc2ccccc2c1=O [erastin] | 0.444 | 0.693 |
| COc1cc(C(C)=O)ccc1O [Acetovanillone] + CCOc1ccccc1-n1c(C(C)N2CCN(C(=O)COc3ccc(Cl)cc3)CC2)nc2ccccc2c1=O [erastin] | 0.508 | 0.666 |
| CCCCCCCCCCC#CC#CCCCCCCCCC(=O)O [10,12-Tricosadiynoic acid] + CCOc1ccccc1-n1c(C(C)N2CCN(C(=O)COc3ccc(Cl)cc3)CC2)nc2ccccc2c1=O [erastin] | 0.648 | 0.627 |

| Structure (SMILES) | relative cell viability [1] | relative cell viability [2] |
| --- | --- | --- |
| Cc1cc(N2C[C@@H](C)N[C@@H](C)C2)ncc1-c1ccc(-c2nc3c(ccn3C)c(=O)[nH]2)cc1 + CCOc1ccccc1-n1c(C(C)N2CCN(C(=O)COc3ccc(Cl)cc3)CC2)nc2ccccc2c1=O [erastin] | 0.506 | 0.551 |
| CN(C(=O)n1cnc(-c2ccc[n+]([O-])c2)c1)C1CCCCC1 + CCOc1ccccc1-n1c(C(C)N2CCN(C(=O)COc3ccc(Cl)cc3)CC2)nc2ccccc2c1=O [erastin] | 0.427 | 0.613 |
| NNC(=O)c1nn(Cc2ccc(Cl)cc2Cl)c2ccccc12 [Adjudin] + CCOc1ccccc1-n1c(C(C)N2CCN(C(=O)COc3ccc(Cl)cc3)CC2)nc2ccccc2c1=O [erastin] | 0.557 | 0.711 |
| C=C(C)[C@@H]1CC[C@]2(CO)CC[C@]3(C)[C@H](CC[C@@H]4[C@@]5(C)CC[C@H](O)C(C)(C)[C@@H]5CC[C@]43C)[C@@H]12 [Betulin] + CCOc1ccccc1-n1c(C(C)N2CCN(C(=O)COc3ccc(Cl)cc3)CC2)nc2ccccc2c1=O [erastin] | 0.524 | 0.32 |
| COC(=O)/C=C/c1cccc(N(Cc2ccc(-c3ccc(N(C)C)cc3)cc2)C(=O)C2CCCCC2)c1 [Fexaramine] + CCOc1ccccc1-n1c(C(C)N2CCN(C(=O)COc3ccc(Cl)cc3)CC2)nc2ccccc2c1=O [erastin] | 0.5 | 1.08 |
| CC(=O)Oc1cc(C(F)(F)F)ccc1C(=O)O [Triflusal] + CCOc1ccccc1-n1c(C(C)N2CCN(C(=O)COc3ccc(Cl)cc3)CC2)nc2ccccc2c1=O [erastin] | 0.751 | 0.648 |
| CC(C)[C@H]1CC[C@H](C(=O)N[C@H](Cc2ccccc2)C(=O)O)CC1 [Nateglinide] + CCOc1ccccc1-n1c(C(C)N2CCN(C(=O)COc3ccc(Cl)cc3)CC2)nc2ccccc2c1=O [erastin] | 0.666 | 0.734 |
| Oc1ccc2c(c1)OCO2 [Sesamol] + CCOc1ccccc1-n1c(C(C)N2CCN(C(=O)COc3ccc(Cl)cc3)CC2)nc2ccccc2c1=O [erastin] | 0.489 | 1.02 |
| COC(=O)N(CC(=O)O)Cc1cccc(OCc2nc(-c3ccc(Cl)cc3)oc2C)c1 + CCOc1ccccc1-n1c(C(C)N2CCN(C(=O)COc3ccc(Cl)cc3)CC2)nc2ccccc2c1=O [erastin] | 0.734 | 0.627 |
| Cc1c(C(=O)Nc2ccc(CO)cc2)nnn1Cc1ccc(Cl)c(Cl)c1 + CCOc1ccccc1-n1c(C(C)N2CCN(C(=O)COc3ccc(Cl)cc3)CC2)nc2ccccc2c1=O [erastin] | 0.684 | 0.733 |
| CCN(CC)Cc1ccc(C(=O)N(CCc2ccccc2OC)[C@@H]2CCNC2)cc1 + CCOc1ccccc1-n1c(C(C)N2CCN(C(=O)COc3ccc(Cl)cc3)CC2)nc2ccccc2c1=O [erastin] | 0.872 | 0.726 |
| NC(N)=N/N=C/c1cccc(Cl)c1Cl [Raphin1 acetate] + CCOc1ccccc1-n1c(C(C)N2CCN(C(=O)COc3ccc(Cl)cc3)CC2)nc2ccccc2c1=O [erastin] | 0.718 | 0.588 |
| Cn1c2cc([S+](C)[O-])sc2c2cnn(Cc3cccc(N)c3)c(=O)c21 (centres undefined) + CCOc1ccccc1-n1c(C(C)N2CCN(C(=O)COc3ccc(Cl)cc3)CC2)nc2ccccc2c1=O [erastin] | 0.61 | 0.745 |
| CC[C@H](C)C(=O)O[C@H]1CCC=C2C=C[C@H](C)[C@H](CC[C@@H]3C[C@@H](O)CC(=O)O3)[C@H]21 [Mevastatin] + CCOc1ccccc1-n1c(C(C)N2CCN(C(=O)COc3ccc(Cl)cc3)CC2)nc2ccccc2c1=O [erastin] | 0.6 | 0.434 |
| O=C(O)C(=O)Nc1sc2c(c1C(=O)O)CCNC2 + CCOc1ccccc1-n1c(C(C)N2CCN(C(=O)COc3ccc(Cl)cc3)CC2)nc2ccccc2c1=O [erastin] | 0.755 | 0.635 |
| N=C(N)NC(=N)NCCc1ccccc1 [Phenformin hydrochloride] + CCOc1ccccc1-n1c(C(C)N2CCN(C(=O)COc3ccc(Cl)cc3)CC2)nc2ccccc2c1=O [erastin] | 0.756 | 0.999 |
| O=C1C(SCCO)=C(SCCO)C(=O)c2ccccc21 + CCOc1ccccc1-n1c(C(C)N2CCN(C(=O)COc3ccc(Cl)cc3)CC2)nc2ccccc2c1=O [erastin] | 0.575 | 0.851 |
| CC(C)OC(=O)CCC/C=C\C[C@@H]1[C@@H](CC[C@@H](O)CCc2ccccc2)[C@H](O)C[C@@H]1O [Latanoprost] + CCOc1ccccc1-n1c(C(C)N2CCN(C(=O)COc3ccc(Cl)cc3)CC2)nc2ccccc2c1=O [erastin] | 1 | 0.663 |
